# Out of some 340,000 compounds screened, about 1,000 (0.29%) were called active. Cut-off read from the data, not from the text of the source: inconclusive = inhibition above about 27% without an active follow-up result; inactive = below that. These entries were drawn from the full list. Measured potencies and affinities stand elsewhere.
# Assay: NS1A inhibition, H1N1 influenza, cell based functional assay (AID 504329)
# Conditions: percent inhibition, at 12.5 µM, hits give high values
row,Structure (SMILES),inhibition
1,CC[C@@]1(C(=O)OC)N[C@H](CN(C)S(=O)(=O)c2ccc(C(C)(C)C)cc2)[C@@H]2C(=O)N(Cc3ccccc3)C(=O)[C@@H]21,-9.1% (inactive)
2,Cc1ccc(Nc2nc(N)nc(-c3oc4ccccc4c3C)n2)cc1,-6.47% (inactive)
3,O=C(Nc1ccccn1)C(=O)Nc1ccccn1,-1.25% (inactive)
4,O=C(NCc1ccccn1)C(=O)N/N=C/c1ccc2c(c1)OCO2,-4.91% (inactive)
5,COc1cc(/C=N/NC(=O)C(=O)Nc2ccccn2)ccc1O,-6.98% (inactive)
6,Cc1cc(/C=N/NC(=O)C(=O)NCc2ccccn2)c(C)n1-c1ccccc1,-2.44% (inactive)
7,COc1ccc(-c2c(C)nc3c(-c4ccc(F)cc4)cnn3c2N)cc1,-14.5% (inactive)
8,COc1cc(C(=O)NC2=NCCS2)ccc1OCc1c(C)noc1C,-1.34% (inactive)
9,O=C(CNC(=O)c1cccc(N2C(=O)c3ccccc3C2=O)c1)Nc1ccc(F)c(F)c1,-11.5% (inactive)
10,COc1cc(Br)cc(CN2CCN(c3ncccn3)CC2)c1O,-10.6% (inactive)
11,Cc1c(O)c(CN2CCCC2)cc2c1oc(=O)c1ccccc12,-0.95% (inactive)
12,COc1cccc(C(=O)Oc2c(CN3CCOCC3)cc(Cl)c3cccnc23)c1,4.96% (inactive)
13,COc1cc(Br)cc(CN2CCN(C)CC2)c1O,2.34% (inactive)
14,Cc1ccc2c(c1)N(CCC(=O)NC1CC1)C(=O)C(C)O2 (stereo not given),-4.26% (inactive)
15,COC(=O)c1cc(NC(=S)Nc2cc(Cl)cc(Cl)c2)cc(C(=O)OC)c1,-5.67% (inactive)
16,CN(Cc1ccc(F)cc1)C(=O)c1ccc(NC(=O)CC2SC(N3CCCC3)=NC2=O)cc1 (stereo not given),9.52% (inactive)
17,Cc1ccc(OCc2nnc(SCC(=O)Nc3ncc(C)s3)o2)cc1,-2.25% (inactive)
18,CCCC(=O)Nc1ccc(NC(=O)c2cccs2)cn1,20.7% (inactive)
19,CN(C)c1ccc(CN(C)C2CCCCC2)cc1,-7.34% (inactive)
20,CN(C)c1ccc(CCc2ccc(N)cc2)cc1,14.3% (inactive)
21,CCN(Cc1ccccc1)c1ccccc1,-3.09% (inactive)
22,NC(N)=N/N=C/c1ccc(N(c2ccccc2)c2ccccc2)cc1,-36.1% (inactive)
23,Cc1ccc(C)c(NC(=S)N(CCN(C)C)C(C)c2ccccn2)c1 (stereo not given),4.89% (inactive)
24,Cc1cccc(C)c1NC(=S)N(CCN(C)C)C(C)c1ccccn1 (stereo not given),10.7% (inactive)

row,Structure (SMILES),inhibition
1,Cc1cc(=O)[nH]c(SCC(=O)Nc2ccc(C)c(S(=O)(=O)N3CCCCC3)c2)n1,14% (inactive)
2,O=C(CNC(=O)c1ccco1)Nc1ccc2c(c1)OCCO2,5.25% (inactive)
3,COc1ccc(/C=C/C(=O)NC(=S)NNC(=O)c2c(-c3ccccc3)noc2C)cc1,-5.37% (inactive)
4,Cc1[nH]c(=S)[nH]c(=O)c1CCOc1ccccc1,21.1% (inactive)
5,O=S(=O)(c1ccc(NC(=S)N/N=C/c2ccc(O)c(O)c2)cc1)N1CCOCC1,7.64% (inactive)
6,O=S(=O)(c1ccc(NC(=S)Nc2ccccc2)cc1)N1CCOCC1,1.71% (inactive)
7,NNC(=S)Nc1ccc(S(=O)(=O)N2CCOCC2)cc1,-2.99% (inactive)
8,O=C(N/N=C/c1cc(Cl)cc([N+](=O)[O-])c1O)c1cccc(S(=O)(=O)N2CCOCC2)c1,13% (inactive)
9,Cc1sc2ncnc(OCC(=O)NC(C)C(C)C)c2c1C (stereo not given),11.9% (inactive)
10,N/C(=N\[N+](=O)[O-])N1CCN(C(=O)OC2CCCC2)CC1,0.06% (inactive)
11,CCN(CC(=O)Nc1c(F)cccc1F)C(=O)CCNC(=O)c1ccc([N+](=O)[O-])cc1,-2.66% (inactive)
12,O=C(O)c1cccc(-c2ccccc2)c1O,-26.6% (inactive)
13,Cc1ccc2oc(-c3ccccc3C(=O)O)cc(=O)c2c1,1.72% (inactive)
14,CN1CCN(C(=O)Nc2ccc([N+](=O)[O-])cc2)CC1,15.5% (inactive)
15,COc1ccc(C(=O)COC(=O)Cn2nnc3ccccc32)cc1Br,18.7% (inactive)
16,O=C(CN1CCOc2ccccc21)NCc1ccco1,-0.84% (inactive)
17,O=C(CN1C(=O)C2C3C=CC(C3)C2C1=O)OCC(=O)c1ccc(Br)cc1 (stereo not given),4.57% (inactive)
18,O=C(CN1C(=O)c2ccccc2C1=O)OCC(=O)c1ccccc1,-5.68% (inactive)
19,CCC1Oc2ccccc2N(CC(=O)NCc2ccco2)C1=O (stereo not given),-8.15% (inactive)
20,COc1ccc(C(=O)COC(=O)C2CC3CCCC(C2)C3=O)cc1Br (stereo not given),-3.01% (inactive)
21,O=C(Cn1[nH]c(=O)c2ccccc2c1=O)OCC(=O)c1ccc(Br)cc1,5.91% (inactive)
22,O=C1CN(CC(=O)N2CCCCC2)c2ccccc2O1,16% (inactive)
23,Cc1c(C)c2ccc(OCC(=O)N3CCN(c4ccccc4)CC3)cc2oc1=O,4.8% (inactive)
24,COc1cc(C2NC(=O)NC(c3ccccc3)=C2C(C)=O)cc(Cl)c1OCC(=O)O (stereo not given),-2.44% (inactive)

row,Structure (SMILES),inhibition
1,CC[C@@]1(C(=O)OC)N[C@H](CN(C)S(=O)(=O)c2ccc(OC)cc2)[C@@H]2C(=O)N(C)C(=O)[C@@H]21,-26.2% (inactive)
2,Cc1ccc(S(=O)(=O)NCC(=O)OCC(=O)NCc2ccco2)cc1,-3.09% (inactive)
3,O=C(Nc1cccc(Cl)c1)c1cnccn1,-1.59% (inactive)
4,Fc1ccc(NC(=S)N/N=C/c2ccc(F)c(F)c2)cc1,0.18% (inactive)
5,O=C(CCC(=O)Nc1ccc(F)cc1)N/N=C/c1ccccc1O,-5.76% (inactive)
6,Cc1cccc(NC(=S)N/N=C/c2cccc(O)c2)c1C,-3.84% (inactive)
7,Fc1ccc(NC(=S)NN=Cc2ccccc2Cl)cc1,-9.24% (inactive)
8,C/C(=N\NC(=S)Nc1ccccc1C)c1ccc(O)cc1,10.4% (inactive)
9,O=C(CCC(=O)Nc1ccc(F)cc1)N/N=C/c1ccc(O)cc1O,9.41% (inactive)
10,Cc1ccc(S(=O)(=O)NCc2ccccc2)cc1C(=O)N1CCN(S(=O)(=O)c2ccccc2)CC1,-12.2% (inactive)
11,COC(=O)C1SCCN1S(=O)(=O)c1ccc(Cl)cc1 (stereo not given),-20.7% (inactive)
12,CN(C)c1nc(OCC(=O)NC(C)(C)C)nc(N(C)C)n1,-0.43% (inactive)
13,O=C(c1ccc(Br)c(S(=O)(=O)N2CCOCC2)c1)N1CCN(C/C=C/c2ccccc2)CC1,-13% (inactive)
14,CC1(c2ccc3c(c2)OCCO3)NC(=O)N(CC(=O)Nc2ccccc2SCC#N)C1=O (stereo not given),-12.2% (inactive)
15,Oc1ccc(N=Nc2ccc(Br)cc2)c(O)c1,-16.2% (inactive)
16,O=S(=O)(c1cc(O)ccc1O)c1cccc2c(S(=O)(=O)c3cc(O)ccc3O)cccc12,12.4% (inactive)
17,Oc1ccc(N=Nc2ccc3c(c2)OCCO3)c(O)c1,12.8% (inactive)
18,O=S(=O)(O)c1cc(O)ccc1O,1.1% (inactive)
19,CC(OC(=O)c1ncc(Cl)c(Cl)c1Cl)C(=O)NC1CCCCC1C (stereo not given),-15.4% (inactive)
20,CN1C=C/C(=C\c2cc[n+](C)c3ccccc23)c2ccccc21,1.31% (inactive)
21,COc1ccc(/C=C/c2ccc3ccccc3[n+]2C)cc1OC,-10.2% (inactive)
22,CC(C)CCC(C)NC(=O)Cc1ccc(S(=O)(=O)N2CCOCC2)s1 (stereo not given),-3.75% (inactive)
23,O=C(Nc1nc(-c2ccccn2)cs1)c1cccc(-n2cnnn2)c1,-28.6% (inactive)
24,C/C(=N\NC(=O)C1COc2ccccc2O1)c1ccc(C)o1 (stereo not given),7.81% (inactive)

row,Structure (SMILES),inhibition
1,O=C(Nc1nc(-c2ccccc2)cs1)c1ccco1,1.53% (inactive)
2,O=C(Nc1nc(-c2ccncc2)cs1)c1ccco1,21.8% (inactive)
3,O=C(Nc1nc(-c2ccccn2)cs1)c1ccc(Cl)s1,12.2% (inactive)
4,CC(=O)Nc1ccc(C(=O)Nc2nc(-c3cccnc3)cs2)cc1,4.3% (inactive)
5,O=C(Nc1nc(-c2ccccn2)cs1)c1ccc2c(c1)OCCO2,4.21% (inactive)
6,C/C(=N\NC(=O)C1COc2ccccc2O1)c1cccs1 (stereo not given),-4.26% (inactive)
7,O=C(Nc1nc2c(F)cccc2s1)C1CC1,-11.6% (inactive)
8,O=C(CN1CCCCC1)Nc1ccc(F)c(Cl)c1,6.14% (inactive)
9,CC(=O)N1N=C(c2ccc(C)cc2)CC1c1ccc2c(c1)OCO2 (stereo not given),-19.2% (inactive)
10,Cc1n[nH]c(C)c1CCN(C)Cc1cn(C)nc1-c1ccccc1F,-2.31% (inactive)
11,CCOC(=O)C(CC)n1cnc2c(nnn2-c2ccccc2)c1=O (stereo not given),4.43% (inactive)
12,CC(C)C[C@@H](CNCC(=O)[C@H](Cc1ccccc1)NC(=O)c1[nH]cnc1C(=O)N[C@@H](C)CN)NC(=O)c1nc[nH]c1C(=O)N[C@@H](C)C(=O)O,-9.76% (inactive)
13,O=C(NCc1cccs1)Nc1cc(Cl)ccc1Cl,-3.84% (inactive)
14,Cc1csc(NC(=O)C2CC(=O)N(c3ccc4c(c3)OCCO4)C2)n1 (stereo not given),-10.8% (inactive)
15,COc1ccc(-c2csc(NC(=O)C3CC(=O)N(c4ccc5c(c4)OCCO5)C3)n2)cc1 (stereo not given),-0.66% (inactive)
16,O=C(Nc1nc(-c2ccccc2)cs1)C1COc2ccccc2O1 (stereo not given),3.59% (inactive)
17,Cc1ccnc2nc(C(=O)Nc3nc4ccccc4s3)nn12,-12.1% (inactive)
18,Cc1csc(NC(=O)c2nc3nccc(C)n3n2)n1,11.3% (inactive)
19,CC(NC(=O)c1ccco1)C(=O)Nc1nccs1 (stereo not given),-3.4% (inactive)
20,C[C@H](NC(=O)c1ccco1)C(=O)Nc1nc(-c2ccccn2)cs1,21.6% (inactive)
21,Cc1csc(NC(=O)C2COc3ccccc3O2)n1 (stereo not given),3.59% (inactive)
22,Cc1ccc(NCC(=O)N/N=C/c2ccncc2)cc1,-3.31% (inactive)
23,COc1ccc(Cc2noc(CN(C)CC(O)c3ccccc3)n2)cc1OC (stereo not given),-6.23% (inactive)
